Candida biofilm = kills Candida albicans biofilms; C. albicans biofilm + clotrimazole, Alamar Blue; inhibition, % at 6 µM; 85,000 compounds, 0.14% hits; AID 834;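 active = inhibition above 20%; inactive = inhibition below 20%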;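 note: preformed 24 hr biofilms exposed to compound for 48 hr; 0% = biofilm without compound and 100% = blank killed by clotrimazole plus chlorhexidine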
ERb coact inh = ER-beta (human) coactivator binding inhibition | inhibition, % at 25.6 µM | TR-FRET ER-beta LBD / SRC1-Cy5 peptide binding; receptor agonist-loaded with 1 µM estradiol | Q92731 | 86,000 compounds, 1.3% hits | AID 633;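 active = compounds whose percent inhibition of the receptor-coactivator binding signal exceeds about 50% in the single-dose screen, limit read from the data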;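 note: 0% = receptor plus peptide wells without compound and 100% = peptide-only wells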
Target sequence (Q92731 whole entry, looked up, the tested form may be a part): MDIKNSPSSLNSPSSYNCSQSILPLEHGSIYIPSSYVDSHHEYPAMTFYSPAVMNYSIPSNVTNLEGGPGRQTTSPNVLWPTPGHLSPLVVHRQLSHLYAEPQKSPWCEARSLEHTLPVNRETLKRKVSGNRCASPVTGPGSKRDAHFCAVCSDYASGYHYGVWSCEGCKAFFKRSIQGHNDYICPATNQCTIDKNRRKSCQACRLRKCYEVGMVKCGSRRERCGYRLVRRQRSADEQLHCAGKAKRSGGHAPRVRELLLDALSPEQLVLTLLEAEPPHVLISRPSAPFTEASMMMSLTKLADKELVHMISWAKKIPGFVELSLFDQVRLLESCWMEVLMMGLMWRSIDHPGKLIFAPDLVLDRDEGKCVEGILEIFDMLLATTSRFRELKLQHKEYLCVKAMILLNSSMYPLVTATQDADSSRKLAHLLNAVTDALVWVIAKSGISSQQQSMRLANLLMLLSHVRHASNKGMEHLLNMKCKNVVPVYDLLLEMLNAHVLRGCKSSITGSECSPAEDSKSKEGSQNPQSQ
FAK blocker = FAK (human) kinase inhibition; biochemical FAK kinase activity assay; inhibition, %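 (tested at 7 µM)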; Q05397; 97,000 compounds, 0.84% hits; in the data active = inhibition above about 19%;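 note: 0% = DMSO and 100% = reference compound high control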
Smad3 FoxH1 inh = inhibitors of human Smad3 transcription factor binding; AID 630; inhibition, % at 25 µM; 88,000 compounds, 0.29% hits; P84022; TR-FRET Smad3/Dy647-FoxH1 peptide binding, europium anti-His;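 active = compounds that reduce the energy-transfer binding signal between the protein and its labelled peptide by more than half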;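 note: 0% = Smad3 plus labelled peptide maximal FRET and 100% = peptide-only background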
ERa SRC1 pot = enhances coactivator binding to human estrogen receptor alpha; TR-FRET ERalpha-LBD/SRC-Cy5 coactivator binding, 2 h; 100 = basal binding, no effect; coactivator binding (% of control), % at 25.6 µM; 86,000 compounds, 1.3% hits; P03372; in the data active = activity above about 200%;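 note: binding measured in presence of low estradiol as agonist stimulus; 0% = peptide alone without receptor and 100% = receptor with peptide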
ERa SRC1 inh = ER-alpha (human) coactivator binding inhibition; inhibition, % at 25.6 µM; TR-FRET ER-alpha LBD / SRC-1 peptide, estradiol-bound; AID 629; 86,000 compounds, 1.7% hits; in the data active = inhibition above about 50%;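 note: 0% = receptor plus peptide control and 100% = peptide only without receptor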
Numbers without * were called inactive; . = not tested or not shown; + = active, no number; [ ] = remark or other dose. Compounds with a hit are over-represented: about 3.3% of the library has one in this group of screens.

SMILES	Candida biofilm	ERb coact inh	FAK blocker	Smad3 FoxH1 inh	ERa SRC1 pot	ERa SRC1 inh
O=C(O)c1nn(-c2ccccc2-c2n[nH]c(=O)[nH]c2=O)c(=O)[nH]c1=O	.	.	.	18.2	.	.
CC(C)(C)n1nnnc1C(c1cccs1)N(Cc1ccc(Cl)cc1)CC1CCCO1 (centres undefined)	0.9	-11.4	-2.0	5.6	102.9	-3.6
Cc1nc(NCc2ccco2)c2c(C)c(C)sc2n1	5.0	-4.5	1.2	9.6	111.4	2.2
O=C(CC(=O)Nc1ccccn1)Nc1ccccn1	5.8	-6.8	-0.5	-4.8	126.7	-4.2
C(=N\Nc1nnc2c(n1)[nH]c1ccccc12)/c1cccnc1	.	.	.	18.0	.	.
O=C(NCCN1CCCC1)c1ccc(Cn2c(=S)[nH]c3cc4c(cc3c2=O)OCO4)cc1	11.6	45.1	0.3	-7.8	144.6	70.1*[fluorescence artefact?]
COc1cc(OC)cc(-c2nnc(SCC(=O)Nc3cc(C)on3)o2)c1	5.5	-10.8	-3.0	-14.1	393.4*[fluorescence artefact?]	-19.3
CCOc1cccc(C(=O)Nc2cccc(-c3nnc(-c4ccc(C)cc4)o3)c2)c1	8.3	59.8*[fluorescence artefact?]	-2.1	-22.5	158.4	68.2*[fluorescence artefact?]
Cn1c(=O)c2[nH]c([C@@H]3CC(=O)C[C@H](c4nc5c([nH]4)c(=O)n(C)c(=O)n5C)N3)nc2n(C)c1=O	.	.	.	42.5	.	.
Cc1ccccc1NC(=O)Cn1cnc2c(oc3ccccc32)c1=O	10.1	20.8	0.0	-4.0	80.4	23.0
O=C(CCCCCn1c(=S)[nH]c2ccc(Br)cc2c1=O)NCC1CCCO1 (centres undefined)	-0.6	30.4	0.7	14.1	115.6	52.1*[fluorescence artefact?]
COc1cccc(C(=O)Nc2ccc(-c3nc4ccccc4o3)c(O)c2)c1	2.2	35.9	-7.7	-4.0	150.4	59.8*[fluorescence artefact?]
Cn1c(=O)c2c(nc(Br)n2CC(=O)c2cccs2)n(C)c1=O	0.1	-7.1	1.6	0.2	100.6	-5.8
COc1ccc(CCC(=O)NCc2ccco2)cc1	3.2	49.4	1.2	-3.1	211.8*[fluorescence artefact?]	57.8*[fluorescence artefact?]
Cc1nnc(S(=O)(=O)c2ccc(N=Nc3c(N)nc(N)nc3N)cc2)s1	.	.	.	-6.3	.	.
CC(C)=CC(=O)OCC(=O)Nc1ncc(Cl)c(C)c1Cl	5.3	31.3	8.8	-4.1	36.7	28.3
O=C(Cc1cccs1)Nc1ccccn1	.	55.0*	-0.9	-3.6	71.7	56.1*
O=C(CCn1c(=S)[nH]c2cc3c(cc2c1=O)OCO3)N1CCc2ccccc2C1	1.6	15.3	7.6	6.1	104.3	6.2
COCCN(CCOC)Cc1c(C)[nH]c2c(C)c(C)ccc2c1=O	-0.9	-1.2	-0.7	1.1	122.6	-9.5
COc1cc(C(=O)N2CCC(O)(c3ccccc3)CC2)cc(OC)c1OC	.	.	-3.5	.	.	.
CCC(CC)C(=O)Nc1cc(C)c2c(=O)oc3ccccc3c2n1	3.9	7.6	.	3.6	98.0	7.0
CCOC(=O)Cc1cc(=O)n2[nH]c(-c3ccc(C)cc3)cc2n1	7.2	56.3*	4.8	-2.3	81.9	72.5*
CCOC(=O)N1CCC(N2Cc3cccc(C(=O)N4CCN(C5CCCCC5)CC4)c3C2=O)CC1	0.5	-2.3	-0.5	-0.4	121.4	-6.2
COC(=O)CC1Oc2ccccc2N(Cc2ccccc2)C1=O (centres undefined)	-7.1	4.6	.	-2.4	43.7	-3.2
CCOC(=O)c1c(NC(=O)CSc2nnc3c(n2)[nH]c2ccc(F)cc23)sc(C(C)=O)c1C	.	.	0.8	.	.	.
SMILES	Candida biofilm	ERb coact inh	FAK blocker	Smad3 FoxH1 inh	ERa SRC1 pot	ERa SRC1 inh
CCOC(=O)c1c(NC(=O)CSc2nnc3c(n2)[nH]c2ccccc23)sc2c1CCN(C)C2	.	.	19.6*	.	.	.
O=C(Cc1cccs1)Nc1nnc(Cc2ccccc2)s1	1.3	91.3*	29.3*	-9.4	35.9	96.3*[fluorescence artefact?]
Cc1ccccc1C(=N)c1ccccc1Cc1cccc2ccccc12	.	.	.	-5.0	.	.
COc1ccc(Cc2nnc(-c3cccc(C)c3)o2)cc1OC	24.0*	-11.8	.	0.1	92.6	-3.5
COc1cccc(-c2nnc(NC(=O)Cc3cccs3)s2)c1	7.5	50.0	-5.6	4.9	129.3	63.1*
CCC(=O)Nc1nonc1-c1nc2ccccc2n1Cc1cccc2ccccc12	1.2	20.7	-3.0	0.5	204.5*[fluorescence artefact?]	18.9
CC1CCCN(C(=O)C2CCN(S(=O)(=O)c3cccc4cccnc34)CC2)C1 (centres undefined)	-4.9	-0.5	1.3	6.7	117.3	5.2
O=C(Nc1nccs1)C1CCCN(S(=O)(=O)c2cccnc2)C1 (centres undefined)	9.2	-5.9	6.3	-2.3	140.2	-2.3
COc1cc(C2Nc3cccc4cccc(c34)N2)cc(OC)c1O	5.7	81.5*[fluorescence artefact?]	4.8	2.6	46.4	53.7*[fluorescence artefact?]
CCSCCCC(=O)O	.	.	.	0.8	.	.
Cn1c(=O)c2c(nc(SCC(=O)c3cccs3)n2Cc2ccc(F)cc2)n(C)c1=O	3.4	34.5	-93.4	5.4	+[fluorescence artefact?]	9.2
COC(=O)c1ccc(OC(=O)c2ccc(OCc3c(C)noc3C)c(OC)c2)cc1	3.0	48.8	.	-4.9	280.0*[fluorescence artefact?]	50.8*[fluorescence artefact?]
Cn1cnc2cc(NC(=O)c3ccco3)ccc21	8.8	-15.0	-0.6	10.3	100.2	-29.5
CC(=O)NC12CC3CC(C1)CC(C(=O)OCC(=O)Nc1ncc(Cl)c(C)c1Cl)(C3)C2	7.8	59.6*	.	2.9	49.0	74.1*[fluorescence artefact?]
Cn1c(=O)c2c(nc(SCC(=O)NCc3ccc4c(c3)OCO4)n2Cc2ccc(Cl)cc2)n(C)c1=O	2.8	53.7*[fluorescence artefact?]	11.5	10.5	31.7	85.5*[fluorescence artefact?]
COc1cccc(-c2cc(C(F)(F)F)c3c(N)c(C#N)sc3n2)c1	.	.	2.0	.	.	.
Cc1c(C(=O)Nc2ccncc2)sc2nc(-c3ccccc3)cn12	3.5	-3.7	.	3.2	214.0*[fluorescence artefact?]	13.7
c1ccc(Cn2ncc3c2ncn2c(-c4ccncc4)nnc32)cc1	9.1	-5.4	.	-5.8	110.2	-7.5
COc1ccc(-c2noc(CCC(=O)Nc3nc4ccccc4s3)n2)cc1	4.6	-2.5	-0.5	6.8	208.0*[fluorescence artefact?]	14.0
Cc1[nH]nc2c1C(c1ccccn1)N(c1ccc(Br)cc1)C2=O (centres undefined)	5.6	-2.6	0.6	12.3	103.2	77.1*[fluorescence artefact?]
Cc1ccc(S(=O)(=O)c2cc3c(=O)n4ccccc4nc3n(Cc3ccco3)c2=N)cc1C	5.1	50.2*[fluorescence artefact?]	3.7	-9.5	38.4	74.8*[fluorescence artefact?]
CC(CC(=O)O)(CC(=O)O)C(=O)O	.	.	.	3.8	.	.
CCN(CC(=O)Nc1ccc2c(c1)OCCO2)S(=O)(=O)c1ccc(C)cc1	-6.2	-6.6	-2.3	15.9	101.5	-15.1
O=C(Cn1nc(Cl)nc1Cl)c1cc2ccccc2oc1=O	1.1	36.7	6.9	6.2	81.1	54.6*[fluorescence artefact?]
C[C@@]12CCC(=O)C=C1CC[C@H]1[C@H]2[C@@H](O)C[C@]2(C)[C@@H]1CC[C@@]2(O)C(=O)COC(=O)C1CCCC1	.	.	.	28.2	.	.
SMILES	Candida biofilm	ERb coact inh	FAK blocker	Smad3 FoxH1 inh	ERa SRC1 pot	ERa SRC1 inh
Cc1cccc(NC(c2ccc(O)cc2)c2ccc3ccc(C)nc3c2O)n1 (centres undefined)	1.4	49.9	-0.9	18.5	320.4*[fluorescence artefact?]	49.1
c1coc(C2Nc3cccc4cccc(c34)N2)c1	2.7	78.2*[fluorescence artefact?]	3.2	14.5	26.3	74.1*[fluorescence artefact?]
CC(C)c1ccc(S(=O)(=O)c2n[nH]n3c2nc(=O)c2ccccc23)cc1	3.3	-17.7	0.1	20.5	105.3	-13.2
Cc1ccc(-c2nn(CC(=O)NC(C)c3ccccc3)c(=O)c3ccccc23)cc1 (centres undefined)	5.2	1.4	-4.0	-13.7	207.5*[fluorescence artefact?]	27.0
O=C1c2ccsc2SCCN1Cc1cccc(Cl)c1	-1.7	-1.0	0.6	7.7	100.0	1.1
Fc1cccc(CSc2ncnc3c2ncn3[C@H]2CCCS2)c1	.	.	.	12.5	.	.
Cc1csc2nc(CNS(=O)(=O)c3ccc4c(c3)OCCO4)cn12	-4.7	6.6	2.7	0.0	103.8	2.1

Screening results: PubChem, several laboratories
